The whole screen tested about 330,000 compounds, of which about 10,000 (3%) were called active. Only a selection was taken, and actives are over-represented in it overall. Values without a mark were called inactive.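 The calls were made as follows: active = inhibition of at least 50% at 8 µM in the primary screen; inactive = the rest.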

Sequence of Protein Mdm4 (Homo sapiens) + E3 ubiquitin-protein ligase Mdm2 (Homo sapiens) (O15151 whole entry, looked up): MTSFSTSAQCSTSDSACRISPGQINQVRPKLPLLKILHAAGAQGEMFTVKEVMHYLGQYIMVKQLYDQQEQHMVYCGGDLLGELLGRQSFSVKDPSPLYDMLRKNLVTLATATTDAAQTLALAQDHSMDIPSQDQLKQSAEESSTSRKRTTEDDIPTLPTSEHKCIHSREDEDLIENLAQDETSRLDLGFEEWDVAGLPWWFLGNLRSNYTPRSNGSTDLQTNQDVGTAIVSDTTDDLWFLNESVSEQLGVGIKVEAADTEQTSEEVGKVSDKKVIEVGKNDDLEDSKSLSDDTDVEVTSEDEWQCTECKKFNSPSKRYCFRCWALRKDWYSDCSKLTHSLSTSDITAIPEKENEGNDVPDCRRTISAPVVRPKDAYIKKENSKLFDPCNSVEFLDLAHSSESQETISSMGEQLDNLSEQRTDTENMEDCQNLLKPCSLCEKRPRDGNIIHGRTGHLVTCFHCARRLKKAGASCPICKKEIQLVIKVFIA
Sequence of Protein Mdm4 (Homo sapiens) + E3 ubiquitin-protein ligase Mdm2 (Homo sapiens) (Q00987 whole entry, looked up): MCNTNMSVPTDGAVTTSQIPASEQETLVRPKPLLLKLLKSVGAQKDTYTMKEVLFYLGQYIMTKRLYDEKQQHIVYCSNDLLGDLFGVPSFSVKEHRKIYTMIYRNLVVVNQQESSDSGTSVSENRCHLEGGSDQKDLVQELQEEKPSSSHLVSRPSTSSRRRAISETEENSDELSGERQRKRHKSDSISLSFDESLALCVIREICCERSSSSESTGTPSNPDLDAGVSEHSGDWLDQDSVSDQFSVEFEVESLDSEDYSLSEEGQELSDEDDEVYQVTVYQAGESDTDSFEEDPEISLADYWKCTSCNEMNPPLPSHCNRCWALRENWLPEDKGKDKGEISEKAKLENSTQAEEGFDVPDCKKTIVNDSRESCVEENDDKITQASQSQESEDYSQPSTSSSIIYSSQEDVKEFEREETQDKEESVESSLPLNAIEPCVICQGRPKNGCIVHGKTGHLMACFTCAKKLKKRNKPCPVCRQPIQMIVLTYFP

The experiment concerns the target Protein Mdm4 (Homo sapiens) + E3 ubiquitin-protein ligase Mdm2 (Homo sapiens) (UniProt O15151+Q00987). As to the kind of experiment: disruptors of Mdm2/MdmX RING complex – cell-based, luminescence, split luciferase, SaOS-2, uHTS, primary screen (AID 485346). Particulars: SaOS-2 split-luciferase Mdm2/MdmX complementation, at 8 µM, stronger effect = higher value.
As for `COCCN1C(=O)N(c2ccc(Cl)cc2)C(=O)C1CC(=O)Nc1cc(OC)cc(OC)c1` (stereo not drawn), the inhibition was 22.4%. With `Cc1ccc(C)c(NC(=O)CN(C)C(=O)c2ccc3ncsc3c2)c1` the figure was 10.9%; with `Cc1ccc(Cl)c(NC(=O)CN(C)CC(=O)Nc2ccc(F)c(F)c2F)c1Cl`, -0.971%; with `COc1ccc([C@@H]2[C@@H]3C(=O)N(C(C)(C)C)C(=O)[C@@H]3[C@]3(Cc4ccccc4)C(=O)N(c4cccc(Br)c4)C(=O)N23)cc1`, 37.8%. Under `CC(C)(C)OC(=O)C[C@@H]1C/C=C\C[C@@H](CC(=O)N[C@H](CO)Cc2ccccc2)C(=O)NC[C@@H](c2ccccc2)OC1=O` stands 13.2%; under `COc1ccc(N(CC(=O)NC2CCCCCCC2)S(=O)(=O)c2c(C)nn(C)c2C)cc1`, -2%; under `O=C(CN1CCCSc2ccccc21)N1CCN(S(=O)(=O)c2ccccc2)CC1`, -4.66%.

`CCOC(=O)CC(=O)CSc1nc(-c2ccccc2)cc(-c2ccc(Cl)cc2)c1C#N`: the inhibition was 17%. With `CCn1c(O)c(N=NC(=O)c2cccc(S(=O)(=O)N3CCCCC3)c2)c2ccccc21` the figure was 51% (active); with `CC1C(=O)C(C)C(c2ccc(O)cc2)NC1c1ccc(O)cc1` (stereo not drawn), -1.09%. For `CC1=C(C/C=C(\C)CCCC(C)CCCC(C)CCCC(C)C)C(=O)c2ccccc2C1=O` (stereo not drawn), the inhibition is -7.28%. Under `Cc1cc(=O)oc2cc(OCCC[n+]3ccccc3)ccc12` stands -31%. With `COc1ccc(S(=O)(=O)N2CCOCC2)c(C)c1C` the figure was 4.93%; with `O=C(COC(=O)/C(=C/c1cccs1)c1cccs1)NCc1ccccc1Cl`, -28%; with `O=C(Nc1ccccc1Cl)/C(Cl)=C(\Cl)S(=O)c1ccccc1` (stereo not drawn), 93.6% (active).

Take `COc1cccc(-c2sc3ccc(OC)cc3c2-c2ccc(OCCN3CCCCC3)cc2)c1`: the inhibition is 96.8% (active). With `O=C(COC(=O)Cc1ccccc1F)NCCc1ccccc1` the figure was 6.62%. Under `CC(Oc1ccc(F)cc1)C(=O)Nc1cc(S(=O)(=O)N2CCOCC2)ccc1N1CCN(C)CC1` (stereo not drawn) stands 13.7%; under `Cc1ccc(S(=O)(=O)Nc2ccc(F)c(S(=O)(=O)N3CCOCC3)c2)cc1`, 29.4%; under `CCOc1cc(NC(=S)NCCCN(C)C)c(OCC)cc1NC(=O)C1CC1`, 3.9%. With `Cc1ccc(C(=O)Nc2sc(Cc3ccc4c(c3)OCO4)c(C)c2C(N)=O)cc1` the figure was 75.3% (active).

Consider `Oc1ccc(/C=N/Nc2ccc(C(F)(F)F)cn2)cc1O`, for which the inhibition is -9.44%. With `COc1ccc(S(=O)(=O)Nc2ccc3cn[nH]c3c2)cc1[N+](=O)[O-]` the figure was 0.751%.

Consider `CC1CCC2CCCCC2N1C(=O)c1cc([N+](=O)[O-])cc([N+](=O)[O-])c1` (stereo not drawn), for which the inhibition was 5.25%. With `C=CCn1c(=S)[nH]c2nc3c(cc2c1=O)COC(C)(C)C3` the figure was -32.6%; with `O=C(Nc1cc2ccccc2oc1=O)C1CCCCC1`, -82.7%; with `CCCCC(=O)Nc1ccc(C(=O)Nc2cc(C(F)(F)F)ccc2Cl)cc1`, 21.2%.

As for `O=C1c2ccccc2C(=O)C1c1ccccc1F`, the inhibition was -3.2%. Under `Cn1ccsc1=NC(=O)c1cc(S(=O)(=O)N2CCOCC2)ccc1Cl` stands 28%; under `CC1=C(C)CC(C(=O)NNC(=O)c2ccccc2O)C(C(=O)O)C1` (stereo not drawn), 60.5% (active).

Take `COc1ccc(CCNc2ncnc3nc[nH]c23)cc1OC`: the inhibition is 18.1%.

In the case of `O=C(NCc1ccccc1Cl)C(=O)NCC1CCCN1S(=O)(=O)c1cccs1` (stereo not drawn), the inhibition was 2.29%.

`CCN(CC)CCCNC(=O)c1cc2c(=O)[nH]c3ccc(C)cc3c2s1`: the inhibition is 26.3%. Under `Cc1ccc2c(c1)N(CCCC(=O)NCc1cccnc1)C(=O)CO2` stands 5.4%. Take `Cc1ccc(CNC(=O)c2cc(-c3ccccc3C)n(CC3CC(c4cccc([N+](=O)[O-])c4)=NO3)n2)cc1` (stereo not drawn): the inhibition was 26.5%.

On to `CCC/C(O)=C1\C(=O)CC(C)(C)CC1=Nc1ccccc1OC`, for which the inhibition is 17.5%. Consider `COc1ccc(-c2sc3ccc(OC)cc3c2C#Cc2ccccn2)cc1`, for which the inhibition was 40.5%.

As to `COC(=O)c1ccc(C2C3=C(Nc4nnnn42)c2ccccc2OC3)cc1` (stereo not drawn), the inhibition is 14.2%.

As to `COc1cccc(NC(=O)COC(=O)c2ccc3ccccc3n2)c1`, the inhibition was -8.32%.

Turning to `Cc1ccc(-n2c(SCC(=O)NCc3ccc4c(c3)OCO4)nnc2-c2cccnc2)c(C)c1`, the inhibition was 1.7%.

For `Cc1cc(C)cc(OCC(=O)Nc2cc(NC(=O)COc3cc(C)cc(C)c3)cc(C(=O)O)c2)c1`, the inhibition was 5.1%. Under `C=CCSc1nnc(NC(=O)c2ccc(NC(C)=O)cc2)s1` stands -18.8%; under `CCN(CC)C(=O)c1nc[nH]c1C(=O)N(C)Cc1ccccc1`, -2.16%; under `Cc1ccc(C(=O)Nc2nnc(-c3ccncc3)s2)o1`, -5.65%. Under `COc1ccc(CN2C(=O)CC(Cc3ccc(C)cc3)C2=O)cc1OC` (stereo not drawn) stands 5.73%. Regarding `COc1ccccc1NC(=O)/C=C/C(N)=O`, the inhibition is 6.78%. Consider `N#CCc1ccc(OC(=O)c2cccnc2)cc1`, for which the inhibition is 12.8%.

Regarding `COc1ccc(-c2cn[nH]c2-c2ccc(OC)cc2)cc1`, the inhibition was 63.5% (active). With `O=C(O)CN1C(=O)CC(Cc2ccccc2)C1=O` (stereo not drawn) the figure was 3.44%; with `O=C(NNC(=O)c1cc(-c2ccccc2Cl)nc2ccccc12)c1csc(N2CCOCC2)n1`, -34.1%.

For `Cc1ccc(S(=O)(=O)NCCC(=O)OCC(=O)N(C)c2ccccc2)cc1`, the inhibition is -1.91%. With `CC1=CC(C)(C)Nc2ccc(OC(=O)CN3C(=O)C4CCCCC4C3=O)cc21` (stereo not drawn) the figure was 54% (active).

For the molecule `O=C(NC(Nc1nc2ccc([N+](=O)[O-])cc2s1)(C(F)(F)F)C(F)(F)F)c1ccccc1`, the inhibition is 99.3% (active). For the molecule `COC(=O)c1ccc(COc2ccc(/C=N/NC(=O)C(=O)Nc3ccc(OC)cc3)cc2OC)o1`, the inhibition is 36.6%. `Cc1ccc2[nH]c(=O)c(CN(CC3COCCO3)C(=O)Nc3ccccc3C)cc2c1` (stereo not drawn): the inhibition was 6.03%. With `CCc1ccccc1NC(=O)CN(c1ccc(OC)cc1OC)S(=O)(=O)c1ccccc1[N+](=O)[O-]` the figure was 18.2%; with `CCC(C(=O)NCc1cccnc1)n1nc(C)c2sc3ccccc3c2c1=O` (stereo not drawn), 20.9%; with `O=C(CNC(=O)c1ccccc1Br)NNC(=O)c1cccs1`, 4.78%. With `CCS(=O)(=O)NCCc1ccc(OC)c(OC)c1` the figure was 18.8%; with `CC(=NCc1ccco1)c1c(C(F)(F)F)[nH]n(-c2nc3ccccc3s2)c1=O`, 0.099%; with `Cc1cccc([C@@H]2[C@@H]3C(=O)N(Cc4ccccc4)C(=O)[C@@H]3[C@]3(C)C(=O)N(c4ccc(Br)cc4)C(=O)N23)c1`, 53.1% (active). Under `C=CCN(CC=C)C(=O)CN1C(=O)c2ccccc2C1=O` stands 11.2%; under `C[n+]1cc(-c2ccccc2)oc1-c1ccccc1`, -21.5%; under `COc1ccc(C(=O)NC(=S)NNC(=O)CCc2ccccc2)cc1`, 58.1% (active).

For `COC(=O)C1=CN(C)C=C(C(=O)OC)C1c1ccc(Cl)cc1Cl`, the inhibition was 67.5% (active).

Consider `O=C(OCCN1CCOCC1)C1(c2ccccc2)CCCCC1`, for which the inhibition was -8.86%. Consider `CC1CN(C(=O)CCC(=O)NC2CCN(Cc3ccccc3)CC2)c2ccccc2O1` (stereo not drawn), for which the inhibition is 22.7%. Under `OCCCNc1nccc(-c2cc(Nc3cccc(Cl)c3)ncn2)n1` stands 100% (active).

Turning to `Cc1nn(C)c(Cl)c1CN1CCC(n2nccc2NC(=O)C2CCCC2)CC1`, the inhibition is 12.6%.

Regarding `C[C@@H](NC(=O)OC(C)(C)C)c1nnc(S(=O)(=O)Cc2ccccc2)o1`, the inhibition was 53.4% (active). In the case of `Cc1cc(NC(=O)CSc2ncc(C(F)(F)F)cc2Cl)no1`, the inhibition was 6.3%.

Consider `CN(c1ccccc1)S(=O)(=O)c1cc(C(=O)OCC(=O)N2CCN(C(=O)c3ccco3)CC2)ccc1Cl`, for which the inhibition is 15.6%. As to `Cc1ccc(NN=Nc2nc3c([nH]2)c(=O)n(C)c(=O)n3C)cc1`, the inhibition was -16.4%. Under `O=C(O)c1ccccc1CSc1nc2ccccc2s1` stands -21.2%; under `Oc1ccccc1C1=NN(c2ccccc2)C(c2ccccc2)C1` (stereo not drawn), 58.3% (active). Turning to `COc1ccccc1C(=O)N1C(CC(=O)Nc2ccccc2C)C(=O)NC2CCCCC21` (stereo not drawn), the inhibition was 10.2%. Under `COc1cc(CC(=O)N/N=C/c2ccccc2)c([N+](=O)[O-])cc1OC` stands 10.3%; under `CC(=O)NC(Cc1ccccc1)C(=O)NC1CCN(c2ncccc2[N+](=O)[O-])CC1` (stereo not drawn), 20.8%; under `O=C(C1CCN(C2CCN(Cc3ccc4cc(F)ccc4n3)CC2)CC1)N1CCCC1`, 6.09%. Turning to `CCOc1ccccc1C1CC(c2cccc(NS(C)(=O)=O)c2)=NN1C(=O)c1ccccc1` (stereo not drawn), the inhibition was 8.21%. With `NS(=O)(=O)c1ccc(CCNC(=O)c2ccc([N+](=O)[O-])cc2[N+](=O)[O-])cc1` the figure was -0.842%. Under `c1ccc(C2c3[nH]c4ccccc4c3CCN2Cc2cccn2-c2cccnc2)nc1` (stereo not drawn) stands 5.09%; under `COc1ccccc1C(=O)NN1C(=O)C2C3C=CC(O3)C2C1=O` (stereo not drawn), 14.8%.

With `Cc1ccc2nc(-c3ccc(Br)cc3)cn2c1`, the inhibition was 61.7% (active). In the case of `OC(CNCc1ccc2c(c1)OCO2)COc1ccccc1` (stereo not drawn), the inhibition is -15.2%.

Take `O=C(NCc1ccccc1)C1=C[C@@H](C2CCCCC2)C[C@@H](OCc2ccc(CO)cc2)O1`: the inhibition was 55.5% (active). Under `COc1ccc(CCNC(=O)CN(c2ccccc2)S(C)(=O)=O)cc1OC` stands -2.08%. With `Cc1cccc(OCC(O)Cn2c(N3CCCCC3)nc3c2c(=O)[nH]c(=O)n3C)c1` (stereo not drawn) the figure was -19.9%.

What is called inhibition is the change of the read-out against control, counted positive when it falls.

The record behind these values is PubChem BioAssay AID485346 (Sanford-Burnham Center for Chemical Genomics, 2010).
